In PubChem BioAssay:
Calls of active or inactive are those of the source. How the calls were made is not given here.

Target: Pantothenate synthetase (Mycobacterium tuberculosis (strain ATCC 25618 / H37Rv)) (UniProt P9WIL5)
Experiment: Recombinant Mtb pantothenate synthetase (PanC) inhibitors, coupled enzyme, confirmatory (AID 375);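 further: 0% = full reaction with vehicle and 100% = no enzyme background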
Conditions: coupled enzyme assay; at 10 µM, hits give high values

Chain of Pantothenate synthetase (Mycobacterium tuberculosis (strain ATCC 25618 / H37Rv)) (P9WIL5 whole entry, looked up): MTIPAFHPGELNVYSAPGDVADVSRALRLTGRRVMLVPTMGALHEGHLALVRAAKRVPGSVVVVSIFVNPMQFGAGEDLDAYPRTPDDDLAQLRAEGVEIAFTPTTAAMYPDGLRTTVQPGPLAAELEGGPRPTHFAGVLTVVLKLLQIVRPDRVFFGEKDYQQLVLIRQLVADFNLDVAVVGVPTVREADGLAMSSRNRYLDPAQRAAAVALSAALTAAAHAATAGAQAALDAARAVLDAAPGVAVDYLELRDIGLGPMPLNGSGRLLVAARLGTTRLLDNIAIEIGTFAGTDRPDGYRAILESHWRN

SMILES	inhibition
O=C(COc1ncnc2ccccc12)NCc1ccc2c(c1)OCO2	0% (inactive)
CC1=C(C(=O)Nc2cccnc2)C(c2ccc(C(C)C)cc2)n2ncnc2N1 (stereo not given)	1% (inactive)
CCOc1ccc2[nH]c(=O)c(C(c3nnnn3CC3CCCO3)N3CCc4ccccc4C3)cc2c1 (stereo not given)	0% (inactive)
Cn1c(C(=O)Nc2ccc3c(c2)OCO3)cc2c(=O)n(C)c3ccccc3c21	0% (inactive)
O=C(NCc1ccccn1)Nc1ccc2c(c1)OCO2	4% (inactive)
Cc1ccc(CCC(=O)Nc2ccc(S(N)(=O)=O)cc2)o1	1% (inactive)
C/C(Cl)=C\Cn1c(Nc2ccc(C)cc2)nc2c1c(=O)n(C)c(=O)n2C	3% (inactive)
Cc1cccc(OCCNC(=O)c2ncn[nH]2)c1	0% (inactive)
CC[N+](C)(C)c1cccc(O)c1	0% (inactive)
O=S(=O)(c1ccc2c(c1)OCCO2)N(Cc1ccc(F)cc1)Cc1nnc(-c2cccs2)o1	5% (inactive)
CS(=O)(=O)N(CC(=O)N1CCc2ccccc2C1)c1ccc2c(c1)OCO2	0% (inactive)
CC(NO)C(C)(C)NO (stereo not given)	8% (inactive)
COc1ccccc1OCCOc1ccccc1/C=N/n1cnnc1	6% (inactive)
CCN(CC)C(=O)CSc1nnc([C@@H](N)Cc2ccccc2)o1	0% (inactive)
CCOC(=O)c1sc2cccc(F)c2c1N	13% (inactive)
Cc1ccc(S(=O)(=O)N2CCC(C(=O)N3CCN(Cc4ccccc4)CC3)CC2)cc1	0% (inactive)
CC1=C(C(=O)N2CCOCC2)C(c2ccccc2F)C2=C(CCCC2=O)N1 (stereo not given)	3% (inactive)
O=C(NCCCN1CCCC1=O)c1ccc2c(c1)NC(=O)C(N1CCOCC1)S2 (stereo not given)	2% (inactive)
COc1ccc(C(=O)N2CCCc3ccccc32)cc1	0% (inactive)
CCOC(=O)c1ccc(NS(=O)(=O)c2cccc3nsnc23)cc1	8% (inactive)

SMILES	inhibition
CCSC1(SCC)N=C(N)C2(C#N)C(c3ccccc3)NC(C)=C(C)C12C#N (stereo not given)	0% (inactive)
COC(=O)Nc1ccc(S(=O)(=O)N2CCN(c3ccc(F)cc3)CC2)cc1	0% (inactive)
O=C(NC1CCCCCC1)C1CCCN(S(=O)(=O)c2cccs2)C1 (stereo not given)	0% (inactive)
CCCn1cnc2c(cnn2-c2ccc(F)cc2)c1=O	4% (inactive)
CCc1ccc(Nc2cc(=O)n(C3CCCCC3)c(=O)[nH]2)cc1	0% (inactive)
CCOc1ccccc1CNC(=O)CCN1C(=O)COc2ccccc21	0% (inactive)
CCOC(=O)C1=C(C)N(C)C(=O)NC1c1cccc(O)c1 (stereo not given)	0% (inactive)
Cc1occc1C(=O)Nc1ccc(S(=O)(=O)N2CCN(C)CC2)cc1	0% (inactive)
Cc1ccc2cc(CN(Cc3ccc4c(c3)OCO4)Cc3nnnn3Cc3ccco3)c(=O)[nH]c2c1C	0% (inactive)
CC(C)(CSc1nncn1N)NS(=O)(=O)c1ccc(Cl)cc1	0% (inactive)
COc1ccccc1CNC(=O)C(C)NS(=O)(=O)c1ccccc1 (stereo not given)	3% (inactive)
Nc1c(S(=O)(=O)c2cccs2)c2nc3ccccc3nc2n1CC1CCCO1 (stereo not given)	0% (inactive)
O=C(Cn1cnc2c(nnn2-c2ccc(F)cc2)c1=O)N1CCCc2ccccc21	0% (inactive)
Cc1nc(NC(=O)C23CCC(C)(C(=O)O2)C3(C)C)sc1C (stereo not given)	0% (inactive)
COC(=O)c1ccc(-n2nnnc2SCc2nn[nH]n2)cc1	0% (inactive)
Cc1c(-n2c(CN3C(=O)c4ccccc4C3=O)nc3ccccc3c2=O)c(=O)n(-c2ccccc2)n1C	0% (inactive)
O=C(NCc1ccco1)c1csc(Nc2ccccc2Cl)n1	0% (inactive)
COc1cc(C2C(C#N)=C(N)Oc3cc(N)ccc32)cc(OC)c1OC (stereo not given)	2% (inactive)
CS(=O)(=O)c1ccc2nc(NC(=O)c3cccs3)sc2c1	0% (inactive)
CN1CCc2nc(SCCOc3ccccc3)c(C#N)cc2C1	0% (inactive)
